Our source for the composite z-score and composite Z-score values is PubChem BioAssay.

Test [1] has as its target Albumin (Bos taurus) (UniProt P02769). Description: compounds binding labelled BSA control protein – biochemical, small-molecule microarray, Alexa647 label, 635/667 nm fluorescence, artefact control for SMM control protein annotation, profiling panel (AID 1118).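 Further: score merges 667 nm emission intensity and signal-to-noise per printed compound spot.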 As to conditions: BSA-A647 binding, fluorescence 635 nm, higher = more signal.
Test [2] is described as follows: probe aXIP binding to arrayed compounds – biochemical, NeuroSMM set, 635/667 nm fluorescence, primary screen (AID 1119).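 Further: probe is the protein aXip251-270 applied at 1 µg/mL to compound-printed slides; binding of probe to printed compounds measured as 667 nm fluorescence plus signal to noise.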 As to conditions: small-molecule microarray, higher = more signal, called active from +8 up or from −8 down.
Test [3] can be described thus: probe aNOTCH3 binding on compound microarray – biochemical, small-molecule microarray, 635/667 nm fluorescence, primary screen (AID 1120).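 Further: probe is a biotin-tagged antibody raised against NOTCH3 rather than NOTCH3 protein; score merges spot fluorescence near 667 nm with spot signal to noise.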 As to conditions: higher = more signal.
A short description of test [4]: probe aNOTCH2 binding on compound microarray – biochemical, small-molecule microarray, 635/667 nm fluorescence, primary screen (AID 1121).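 Further: score merges feature fluorescence read at 667 nm with its signal to noise.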 As to conditions: higher = more signal.
The target in test [5] is Carbonic anhydrase 2 (Homo sapiens) (UniProt P00918). In words: compounds binding carbonic anhydrase 2 – biochemical, small-molecule microarray, Alexa647-labelled CAII, profiling panel (AID 1122). As to conditions: CAII-A647 binding fluorescence, higher = more signal.
Test [6] in a line: COS7 lysate on small-molecule microarray, probe aHis, 635 nm (AID 1123).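 Further: z-score combines 667nm fluorescence intensity with signal-to-noise per printed compound spot.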 As to conditions: COS7 cell lysate, fluorescence, higher = more signal.
A short description of test [7]: probe aLAP1 signal on lysate-treated microarray – cell lysate, small-molecule microarray, COS7 lysate, primary screen (AID 1124).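 Further: lysate comes from COS7 cells expressing LAP1 and is applied at 0.3 µg/mL; score merges spot fluorescence near 667 nm with signal-to-noise over triplicate slides.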 As to conditions: probe aLAP1, fluorescence, higher = more signal.
Test [8] concerns Sam68 (KHDRBS1). Description: compounds binding KHDRBS1 protein – biochemical, small-molecule microarray, 635 nm fluorescence, primary screen (AID 1125).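 Further: score merges 667 nm channel intensity with signal to noise over triplicate slides.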 As to conditions: higher = more signal.
Test [9] deals with Chordin-like protein 2 (CHRDL2). Description: compounds binding chordin-like 2 – biochemical, small-molecule microarray, 635 nm fluorescence, primary screen (AID 1126).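 Further: printed compound slides probed with Chrdl2 protein at 4 µg/mL for 1 h at 4 C; score merges 667 nm emission intensity with signal to noise over three replicate slides.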 As to conditions: fluorescence 635 nm, higher = more signal.
In test [10] the target is Concanavalin-A (Canavalia ensiformis) (UniProt P02866). In words: compounds binding concanavalin A lectin – biochemical, small-molecule microarray, Alexa647 label, 635 nm, artefact control for SMM control protein annotation, primary screen (AID 1127).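 Further: z combines 667 nm emission intensity with signal-to-noise across three replicate slides.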 As to conditions: ConA-A647 binding fluorescence, higher = more signal.

The structures appear in SMILES notation. The source made the active and inactive calls.

Sequence of Albumin (Bos taurus) (P02769 whole entry, looked up): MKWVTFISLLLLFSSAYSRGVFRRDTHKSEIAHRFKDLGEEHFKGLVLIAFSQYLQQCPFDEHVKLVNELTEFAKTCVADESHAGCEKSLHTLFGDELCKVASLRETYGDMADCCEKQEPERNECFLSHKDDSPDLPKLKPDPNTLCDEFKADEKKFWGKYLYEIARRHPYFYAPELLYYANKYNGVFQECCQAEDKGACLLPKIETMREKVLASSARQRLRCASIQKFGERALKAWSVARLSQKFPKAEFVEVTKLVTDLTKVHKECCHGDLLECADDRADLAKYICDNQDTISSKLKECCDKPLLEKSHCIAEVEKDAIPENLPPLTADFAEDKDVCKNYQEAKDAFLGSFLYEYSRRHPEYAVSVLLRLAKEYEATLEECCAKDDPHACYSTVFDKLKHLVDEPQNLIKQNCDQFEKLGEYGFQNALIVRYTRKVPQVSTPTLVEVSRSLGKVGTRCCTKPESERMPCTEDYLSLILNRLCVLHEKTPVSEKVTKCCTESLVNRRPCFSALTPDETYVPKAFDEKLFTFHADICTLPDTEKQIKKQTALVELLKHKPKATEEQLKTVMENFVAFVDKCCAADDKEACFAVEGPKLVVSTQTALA
Sequence of Concanavalin-A (Canavalia ensiformis) (P02866 whole entry, looked up): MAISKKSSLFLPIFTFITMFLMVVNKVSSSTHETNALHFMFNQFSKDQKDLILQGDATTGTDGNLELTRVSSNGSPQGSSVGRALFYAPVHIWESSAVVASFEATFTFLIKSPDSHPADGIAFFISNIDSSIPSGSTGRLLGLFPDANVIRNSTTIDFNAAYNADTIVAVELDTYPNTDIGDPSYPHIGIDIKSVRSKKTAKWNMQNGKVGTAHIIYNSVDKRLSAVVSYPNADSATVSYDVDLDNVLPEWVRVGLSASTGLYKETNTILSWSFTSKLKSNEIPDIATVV

`COC(=O)Cn1c(C(=O)N(C)C)cc2c1C[C@H]1CN(C(=O)c3ccccc3)[C@@](Cc3ccccc3)(C(=O)OC)[C@@H]21`: the composite z-score came out at 0.759 in test [1]; 0.194 in test [3]; 0.417 in test [4]; 0.792 in test [5]; 1.55 in test [6]; 0.817 in [7]. In addition, the values for the composite z-score in test [8], in test [9] and in [10] were -0.627, -0.537 and 0.169, respectively. Besides, in test [2], the composite Z-score was -0.265 (inactive).

As to `O=C1NC(=O)C2C1C=CC(C(O)c1ccc(F)cc1)N2Nc1ccc(Cl)cc1Cl` (stereo not given), the composite z-score was 0.369 in [1]; 0.0488 in test [3]; -0.0113 in [4]; 0.732 in [5]; 2.4 in test [6]; 0.591 in test [7]. In addition, the composite z-score was 0.246 in test [8], -0.242 in test [9] and -0.345 in test [10]. In addition, the composite Z-score in test [2] is 1.69 (inactive).

Take `COc1ccc(CCNC(=O)[C@@H]2c3ccccc3C(=O)N(Cc3cc(F)cc(C(F)(F)F)c3)[C@H]2c2ccc(CO)cc2)cc1`: the composite z-score was -0.0885 in [1]; 0.249 in [3]; 0.207 in test [4]; 0.753 in test [5]; 2.1 in test [6]; 1.51 in [7]. The composite z-score in [8] came out at 1.03; in test [9], 0.0818; in [10] it was 0.198. Moreover, the composite Z-score in test [2] is -0.795 (inactive).

In the case of `CCCCCN1CC=CC23O[C@@H]4/C=C\CCCOC(=O)C4[C@H]2C(=O)N(CCCCCO)[C@@H]3C1=O` (stereo not given in full), the composite z-score is -0.191 in test [1]; -0.233 in test [3]; -0.182 in test [4]; 0.777 in test [5]; -1.89 in test [6]; -0.682 in test [7]. Moreover, the values for the composite z-score in test [8], in [9] and in [10] were -0.178, -0.801 and -0.691, respectively. Besides, the composite Z-score in [2] is -0.594 (inactive).

In the case of `C=C(C(=O)CC[C@H](OC(=O)c1ccccc1-c1ccccc1C(=O)O)c1ccc(OCCO)cc1)C(C)C`, the composite z-score in test [1] is 0.816; in [3], 0.0282; in test [4] it was -0.106; in test [5] it was 0.59; in [6], 1.61; in [7], -0.284. In addition, the composite z-score was 0.884 in [8], -0.0766 in test [9] and 0.708 in test [10]. The composite Z-score in test [2] is -0.691 (inactive).

For `[N-]=[N+]=NCc1ccccc1C[C@@]1(C(=O)NCCN2CCOCC2)N=C(c2ccc(OCCCO)cc2)O[C@@H]1c1ccccc1`, the composite z-score in [1] is 0.818; in [3] it was 0.307; in test [4] it was -0.106; in [5], 0.655; in [6] it was 2.77; in test [7] it was 0.136. For the same compound, the composite z-score is 1.19 in test [8], -0.879 in test [9] and 0.944 in test [10]. Besides, the composite Z-score in test [2] was 1.03 (inactive).

For the compound `CCOC(=O)C[C@H]1[C@H](OC(=O)c2cc3ccccc3oc2=O)[C@@H](NC(=O)c2ccc(-c3ccccc3)cc2)c2cc(OCCCO)ccc2N1C(=O)Cc1ccc(OC)cc1`, the composite z-score was 0.0146 in test [1]; 0.213 in test [3]; -0.0578 in test [4]; 0.383 in test [5]; 1.07 in test [6]; 0.774 in [7]. In addition, the composite z-score in test [8] was 0.864; in test [9], 0.346; in test [10] it was 0.833. Also, the composite Z-score in test [2] was 0.243 (inactive).

Regarding `CO[C@H]1O[C@H](CO)[C@@H](OC(=O)CCc2ccccc2)[C@@H]2OC(=O)[C@@H](Cc3ccc4ccccc4c3)C/C=C/C[C@H](Cc3ccc4ccccc4c3)C(=O)O[C@@H]12`, the composite z-score in test [1] was 0.199; in test [3], -0.21; in test [4], -0.172; in [5], 0.191; in [6] it was 1.18; in [7], 0.273. Further, the values for the composite z-score in [8], in [9] and in test [10] were -0.183, -1.34 and 0.208, respectively. For the same compound, in test [2], the composite Z-score was 0.128 (inactive).

`C=C(CC1([C@@H](NP(=O)(c2ccccc2)c2ccccc2)[C@H]2C[C@@H]2CCCC)CC1)c1cccc(OC)c1`: the composite z-score in [1] was 0.615; in test [3], 0.222; in [4] it was 0.119; in [5], 0.334; in [6], 1.86; in [7], -0.151. Further, the composite z-score in test [8] is -0.176; in [9] it was -1.06; in test [10] it was 0.506. For the same compound, the composite Z-score in test [2] is 0.107 (inactive).

As to `COC(=O)C(CC#Cc1ccc2c(c1)[C@]1(C(=O)N2)[C@H](c2ccc(OCCO)cc2)N2[C@H](c3ccccc3)[C@H](c3ccccc3)OC(=O)[C@H]2[C@@H]1C(N)=O)C(=O)OC`, the composite z-score is 0.734 in test [1]; -0.209 in [3]; -0.136 in test [4]; 0.389 in test [5]; 2.2 in test [6]; 0.431 in test [7]. Further, the composite z-score in test [8] is 1.06; in [9] it was -0.907; in test [10] it was 1.14. The composite Z-score in [2] was -0.0003 (inactive).

Consider `CC(C)C[C@@H]1NC(=O)[C@@H]2C[C@H](C(=O)NCCCCCCNC(=O)CS)[C@H](c3ccc(O)cc3)N2C1=O`, for which the composite z-score in [1] is -0.025; in [3] it was 0.133; in test [4], -0.0817; in [5] it was 0.706; in [6], 1.91; in [7], 0.655. The composite z-score stood at 1.28 in test [8], 1.26 in [9] and 0.995 in [10]. Besides, in test [2], the composite Z-score was 0.0101 (inactive).

In the case of `COc1ccc([Si](C)(C)[C@@H]2[C@@H](CC(=O)N(CCO)Cc3ccccc3)O[C@]3(C(=O)N(Cc4cccc(I)c4)c4ccccc43)[C@H]2C)cc1`, the composite z-score in test [1] was -0.783; in test [3] it was 0.0522; in [4], -0.0576; in test [5], 0.364; in test [6], 0.763; in [7], 0.363. In addition, the composite z-score is 1.01 in [8], 1.12 in test [9] and 0.779 in test [10]. In test [2], the composite Z-score is 0.0089 (inactive).

On to `C[C@]1(C(=O)O)c2ccccc2C(=O)N(Cc2cc(C(F)(F)F)cc(C(F)(F)F)c2)[C@H]1c1ccc(CO)cc1`, for which the composite z-score is 0.514 in test [1]; 0.0426 in test [3]; -0.106 in test [4]; 0.728 in test [5]; 0.516 in [6]; -0.178 in [7]. The results for the composite z-score in [8], in [9] and in test [10] were 0.666, -0.833 and 0.928, respectively. Besides, in test [2], the composite Z-score was 0.365 (inactive).

In the case of `COCCOC(=O)N1C(=O)[C@@]2(c3cc(C#CCC(C(=O)OC)C(=O)OC)ccc31)[C@H](C(=O)N1CCc3cc(OC)c(OC)cc3C1)[C@H]1C(=O)O[C@H](c3ccccc3)[C@H](c3ccccc3)N1[C@@H]2c1ccccc1OCCO`, the composite z-score in test [1] is 0.329; in test [3], 0.182; in test [4], -0.106; in [5] it was 0.401; in test [6], 0.977; in [7], 0.75. In addition, the composite z-score turned out to be 1.3 in [8], 0.854 in test [9] and 1.14 in test [10]. Further, the composite Z-score in [2] is -0.331 (inactive).

For `Cc1ccc(S[C@]2(C(=O)NCCN3CCOCC3)CC(=O)N(C(C)C)[C@@H]2c2ccc(CO)cc2I)cc1`, the composite z-score in test [1] is -0.233; in test [3] it was -0.0111; in test [4], -0.0391; in test [5], 0.288; in [6] it was 1.19; in test [7], 0.933. Also, the composite z-score is 0.949 in test [8], -0.975 in [9] and -0.452 in [10]. Moreover, in [2], the composite Z-score was 0.289 (inactive).

Turning to `C=CC[C@H](OC(=O)Nc1ccc(SC)cc1)c1ccc(O)c(F)c1`, the composite z-score in test [1] is 0.333; in test [3] it was -0.246; in test [4], -0.168; in test [5] it was 0.577; in [6], 0.596; in test [7], -0.172. For the same compound, the composite z-score in test [8] was -1.28; in [9] it was -0.174; in test [10] it was -0.873. Moreover, in [2], the composite Z-score is 0.514 (inactive).
